Results: PubChem BioAssay AID583 (Sanford-Burnham Center for Chemical Genomics, 2007)
“And” between values parts separate entries of the source, which are not always exact repeats. Identical values can stand only once. The whole screen tested about 140,000 compounds, of which about 80 (0.06%) were called active. Only a selection was taken, and actives are over-represented in it overall. A number with no mark means an inactive call. No stated cut-off is given here; in the data, active means displacement above about 50%; inactive means the rest.

biological target: Heat shock 70 kDa protein 1A (Homo sapiens) (UniProt P0DMV8); test: small molecules displacing fluorescent ligand from Hsp70 – biochemical, fluorescence polarization, primary screen (AID 583); conditions: Hsp70 fluorescence polarization probe displacement, mP; at 20 µM; active compounds read high;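 further: plate controls were vehicle for no effect and reference ligand for full effect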
Sequence (P0DMV8 whole entry, looked up): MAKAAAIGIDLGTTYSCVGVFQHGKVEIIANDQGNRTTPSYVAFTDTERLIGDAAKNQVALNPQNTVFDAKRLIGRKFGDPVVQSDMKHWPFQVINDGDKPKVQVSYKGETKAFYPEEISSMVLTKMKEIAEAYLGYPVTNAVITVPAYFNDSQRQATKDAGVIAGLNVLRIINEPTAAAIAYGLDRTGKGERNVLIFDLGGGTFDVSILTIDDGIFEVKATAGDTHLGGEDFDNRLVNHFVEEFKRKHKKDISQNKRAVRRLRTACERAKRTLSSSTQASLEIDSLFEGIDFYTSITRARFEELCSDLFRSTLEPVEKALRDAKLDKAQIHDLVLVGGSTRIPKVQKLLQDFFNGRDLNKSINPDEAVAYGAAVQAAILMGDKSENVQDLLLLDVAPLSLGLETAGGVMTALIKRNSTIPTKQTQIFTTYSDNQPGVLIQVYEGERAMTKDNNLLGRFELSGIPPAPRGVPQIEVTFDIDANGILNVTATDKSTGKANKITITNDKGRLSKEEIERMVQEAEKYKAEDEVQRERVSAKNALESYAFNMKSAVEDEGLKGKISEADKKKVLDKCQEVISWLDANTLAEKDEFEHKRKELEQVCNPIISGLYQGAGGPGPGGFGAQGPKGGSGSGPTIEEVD

| Structure (SMILES) | displacement |
| --- | --- |
| CCc1nc2ccccc2c(=O)n1-c1ccc2ccccc2c1 | 0.4% |
| CCOc1ccc(NC(=S)NC2CN3CCC2CC3)cc1 (stereo not given) | -0.4% |
| COc1ccc(CN2C(=O)NC(=O)/C(=C\c3ccoc3)C2=O)cc1 | -10% |
| CCC1(Cc2ccccc2)C(=O)NC(=O)NC1=O | 1.5% |
| CCOc1ccc2ccccc2c1/C=C1\C(=O)NC(=S)N(c2ccccc2)C1=O | 3.3% |
| C=CCN1C(=O)/C(=C\c2cccn2-c2ccc([N+](=O)[O-])cc2)C(=O)NC1=S | 20.3% |
| O=C1NC(=S)N(c2cccc(Cl)c2)C(=O)/C1=C/c1ccc(Cl)cc1 | -2.1% |
| C=CCN1C(=O)NC(=O)C(=Cc2cccn2C)C1=O | 0.2% |
| CCOc1ccc(N2C(=O)/C(=C/c3ccc(Br)o3)C(=O)NC2=S)cc1 | 84.5% (active) |
| O=C1CN=C(c2cccs2)c2c(sc3c2CCCC3)N1 | 0.2% |
| COC(=O)C[C@]1(C(=O)OC)CN(C#N)N(c2ccc(Cl)cc2)C12c1ccccc1-c1ccccc12 | 10.7% |
| CCOc1ccc(N2C(=O)/C(=C/c3cc(Cl)ccc3O)C(=O)NC2=S)cc1 | 0.9% |
| CC(C)(C)c1ccc(OCCOc2ccccc2C=C2C(=O)NC(=O)NC2=O)cc1 | -4.4% |
| CCC(=O)N1N=C2C3CCN(CC3)C2C1c1ccc([N+](=O)[O-])cc1 (stereo not given) | -5.5% |
| O=S(=O)(c1ccccc1)N1CC1c1ccccc1 (stereo not given) | 0.1% |
| CN1C(=O)C(=Cc2cccn2-c2cccc([N+](=O)[O-])c2)C(=O)N(C)C1=O | -8.6% |
| CN1C(=O)NC(=O)/C(=C/c2ccc(Br)o2)C1=O | 2.1% |
| c1ccc(CN2CCN(C3CCCCC3)CC2)cc1 | -0.7% |
| O=C1NC(=O)N(c2ccccc2)C(=O)/C1=C/c1ccoc1 | -9.7% |
| COc1ccc(N2C(=O)/C(=C/c3ccc(I)o3)C(=O)NC2=S)cc1 | 92% (active) |
| CCOc1ccc(N2C(=O)/C(=C/c3ccc(C)cc3)C(=O)NC2=S)cc1 | -3.1% |
| CCOC(=O)N1CCN(C(C)C(=O)c2c[nH]c3ccccc23)CC1 (stereo not given) | -0.3% |
| CCOC(=O)C1C(=O)NC2(C)CC1c1cc(OC)ccc1O2 (stereo not given) | 7.2% |
| O=C1NC(=O)N(c2cccc(Br)c2)C(=O)/C1=C/c1ccco1 | 98.6% (active) |
| O=C1NC(=S)N(c2cccc(Br)c2)C(=O)/C1=C/c1cccs1 | -3% |
| CCN1C(=O)/C(=C/c2ccoc2)C(=O)NC1=S | 73.6% (active) |
| CCOc1ccc(N2C(=O)/C(=C/c3ccco3)C(=O)NC2=S)cc1 | 92% (active) |
| Cc1c(C(=O)N2CCC3(CC2)OCCO3)sc2ncnc(N(C)c3ccccc3)c12 | 0.4% |

| Structure (SMILES) | displacement |
| --- | --- |
| O=C1NC(=O)N(c2ccc(Cl)cc2)C(=O)/C1=C/c1ccc(Br)o1 | -0.1% |
| O=C1NC(=S)N(c2cccc(Br)c2)C(=O)/C1=C/c1ccco1 | 95.8% (active) |
| COc1ccccc1N1CCN(Cc2ccccc2F)CC1 | -0.6% |
| Cn1cccc1/C=C1/C(=O)NC(=S)N(c2ccc(Cl)cc2)C1=O | 36.4% |
| COc1cc(/C=N/n2cnnc2)ccc1OC(=O)N(C)C | 0.2% |
| Cc1ccc(C=C2C(=O)NC(=S)N(c3ccccc3F)C2=O)s1 | -0.4% |
| CCC(C)N=Cc1c(O)n(-c2ccccc2)c(=O)[nH]c1=O (stereo not given) | -0.1% |
| Cc1cccnc1NC1=NCC(C)S1 (stereo not given) | 3.9% |
| CCOc1ccc(N2C(=O)NC(=O)/C(=C\c3ccc(C)o3)C2=O)cc1 | -5.2% |
| O=C1NC(=S)N(c2ccccc2F)C(=O)C1=Cc1ccco1 | 96.8% (active) |
| C#CCNc1ccncc1S(=O)(=O)NC(=O)NC(C)C | 5.1% |
| O=C1NC(=S)N(c2ccc(F)cc2)C(=O)/C1=C/c1ccc(Br)o1 | 68.7% (active) |
| Cc1cccc(N2C(=O)NC(=O)C(=Cc3ccco3)C2=O)c1 | 9.1% |
| O=C1NC(=S)N(c2cccc(Br)c2)C(=O)/C1=C/C=C/c1ccccc1 | -13.2% |
| CN1CCN(c2nccc3c2ncn3C)CC1 | -5.2% |
| C=CCN1C(=O)/C(=C\c2cccs2)C(=O)NC1=S | 2.1% |
| COc1ccc(N2C(=O)/C(=C/c3ccc(-c4cc(C(=O)O)ccc4Cl)o3)C(=O)NC2=S)cc1 | 5% |
| c1cc(CN2CCN(C3C4CC5CC(C4)CC3C5)CC2)ccn1 (stereo not given) | 5.7% |
| CCOc1ccc(N2C(=O)/C(=C/c3ccc(C)o3)C(=O)NC2=S)cc1 | -26.6% |
| C=CCN1C(=O)/C(=C\c2cccn2-c2cccc([N+](=O)[O-])c2)C(=O)NC1=S | 60.8% (active) |
| CCN1C(=O)/C(=C/c2cccn2C)C(=O)NC1=S | 72.7% (active) |
| CN1C(=O)NC(=O)/C(=C/c2ccc(I)o2)C1=O | 9.4% |
| CN(C)c1ccc(C=C2C(=O)NC(=S)N(c3ccccc3F)C2=O)cc1 | -0.7% |
| CC(C)c1ccc(N2C(=O)NC(=O)/C(=C/c3ccco3)C2=O)cc1 | -1.4% |
| CN1C(=O)C(C2c3ccccc3C(=O)N2Cc2ccccc2)C(=O)N(C)C1=O (stereo not given) | -7% |
| CC(C)C12CN3CCN(CC(C3)C1O)C2 (stereo not given) | 5.4% and 5.3% |
| O=C1NC(=S)N(c2ccccc2)C(=O)/C1=C/c1ccco1 | 83.4% (active) |
